A number with no mark means an inactive call. A call without a number means that no potency is given here. For some assays here: Potency and affinity values are given separately. Calls of active or inactive are those of the source. Unless noted, no rule for the calls is given here.
What was measured:
[1] = antimalarial activity against Dd2 strain (AID 2302;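 active = growth inhibition above 50% at the single 2 µM test dose, taken to imply half-maximal potency below 2 µM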); details: P. falciparum Dd2 in RBCs, LDH growth readout, 72 h; at 2 µM; stronger effect = higher value
[2] = HepG2 cytotoxicity, primary screen, cytotoxicity control for P. falciparum antimalarial project, cell-based, ATP luminescence (AID 2303;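 active = inhibition above 50%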); details: HepG2 viability, 24-48 h, at 10 µM, stronger effect = higher value
[3] = target: L-lactate dehydrogenase (Plasmodium falciparum (isolate CDC / Honduras)) (UniProt Q27743); assay: PfLDH activity inhibition – cell lysate, 3D7 strain, counter-screen for P. falciparum growth inhibition project (AID 2304); details: P. falciparum 3D7 crude extract, LDH APAD/NBT absorbance; at 2 µM; stronger effect = higher value
Chain of L-lactate dehydrogenase (Plasmodium falciparum (isolate CDC / Honduras)) (Q27743 whole entry, looked up): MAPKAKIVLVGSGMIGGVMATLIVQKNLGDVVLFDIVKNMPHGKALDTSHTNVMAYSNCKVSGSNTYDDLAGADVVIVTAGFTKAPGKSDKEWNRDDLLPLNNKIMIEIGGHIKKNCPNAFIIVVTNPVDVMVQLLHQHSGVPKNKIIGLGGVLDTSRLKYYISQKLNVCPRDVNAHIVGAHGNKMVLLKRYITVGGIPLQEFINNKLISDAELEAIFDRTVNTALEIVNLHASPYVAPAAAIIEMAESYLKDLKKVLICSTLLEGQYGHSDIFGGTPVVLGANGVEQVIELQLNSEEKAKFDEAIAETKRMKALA

[4] = inhibition of 3D7 malaria parasite growth – strain 3D7 (AID 2306); details: P. falciparum 3D7 erythrocytic growth, LDH absorbance, 72 h; at 2 µM; stronger effect = higher value
[5] = target: Calcium-dependent protein kinase 1 (Plasmodium falciparum (isolate 3D7)) (UniProt P62344); assay: PfCDPK1 kinase inhibitors, biochemical, TCAMS library (AID 1159585; cut-off not given, nearly all actives have IC50 up to about 0.98 µM;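 also: inhibitors leave more ATP so luminescence rises with inhibition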); details: recombinant PfCDPK1, Kinase-Glo ATP depletion luminescence
Chain of Calcium-dependent protein kinase 1 (Plasmodium falciparum (isolate 3D7)) (P62344 whole entry, looked up): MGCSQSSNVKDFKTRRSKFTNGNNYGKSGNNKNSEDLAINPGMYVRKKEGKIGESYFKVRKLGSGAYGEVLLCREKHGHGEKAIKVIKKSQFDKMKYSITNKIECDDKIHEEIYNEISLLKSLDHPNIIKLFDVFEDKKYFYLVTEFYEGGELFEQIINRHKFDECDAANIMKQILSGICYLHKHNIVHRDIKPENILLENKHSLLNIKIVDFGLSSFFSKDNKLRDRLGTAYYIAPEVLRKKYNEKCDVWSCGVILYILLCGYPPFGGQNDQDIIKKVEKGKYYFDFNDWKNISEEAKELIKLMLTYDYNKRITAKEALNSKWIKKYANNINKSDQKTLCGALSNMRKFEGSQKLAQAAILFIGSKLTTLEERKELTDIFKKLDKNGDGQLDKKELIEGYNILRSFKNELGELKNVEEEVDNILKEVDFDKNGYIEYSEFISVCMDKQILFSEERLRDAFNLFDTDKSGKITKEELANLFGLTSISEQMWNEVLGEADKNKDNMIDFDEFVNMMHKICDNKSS

[6] = target: Plasmodium falciparum protein kinase 6 (PK6, PF3D7_1337100) (UniProt Q8IDW1); assay: PfPK6 kinase inhibitors, biochemical, TCAMS library (AID 1159586); details: recombinant PfPK6, Kinase-Glo ATP depletion luminescence
Chain of Plasmodium falciparum protein kinase 6 (PK6, PF3D7_1337100) (Q8IDW1 1-305): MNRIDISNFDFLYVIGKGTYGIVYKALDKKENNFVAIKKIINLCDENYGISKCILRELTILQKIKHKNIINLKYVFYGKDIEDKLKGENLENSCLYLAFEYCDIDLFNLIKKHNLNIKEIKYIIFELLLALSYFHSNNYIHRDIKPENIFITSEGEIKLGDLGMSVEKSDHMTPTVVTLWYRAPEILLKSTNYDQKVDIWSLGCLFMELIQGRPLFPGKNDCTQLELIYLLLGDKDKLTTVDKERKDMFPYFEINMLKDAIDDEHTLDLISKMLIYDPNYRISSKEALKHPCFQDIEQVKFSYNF

[7] = target: Protein kinase 7 (PK7), Plasmodium falciparum 3D7 (PF3D7_0213400) (UniProt Q7YTF7); assay: inhibition of Plasmodium PK7 catalytic activity – biochemical, TCAMS antimalarial set, Kinase-Glo luminescence (AID 1159587); details: recombinant PfPK7, Kinase-Glo ATP depletion luminescence
Chain of Protein kinase 7 (PK7), Plasmodium falciparum 3D7 (PF3D7_0213400) (Q7YTF7 1-343): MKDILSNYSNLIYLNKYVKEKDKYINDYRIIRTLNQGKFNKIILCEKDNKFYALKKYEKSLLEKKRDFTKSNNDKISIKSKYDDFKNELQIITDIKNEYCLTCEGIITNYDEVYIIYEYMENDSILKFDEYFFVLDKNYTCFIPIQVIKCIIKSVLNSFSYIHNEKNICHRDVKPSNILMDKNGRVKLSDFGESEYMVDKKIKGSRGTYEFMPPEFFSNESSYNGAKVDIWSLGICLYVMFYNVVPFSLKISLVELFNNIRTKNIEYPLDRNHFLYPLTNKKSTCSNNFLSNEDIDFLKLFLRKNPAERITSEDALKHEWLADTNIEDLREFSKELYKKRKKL

[8] = target: Calcium-dependent protein kinase 4 (Plasmodium falciparum (isolate 3D7)) (UniProt Q8IBS5); assay: PfCDPK4 kinase inhibitors, biochemical, TCAMS library (AID 1159588; cut-off not given, nearly all actives have IC50 up to about 0.91 µM); details: recombinant PfCDPK4, Kinase-Glo ATP depletion luminescence
Chain of Calcium-dependent protein kinase 4 (Plasmodium falciparum (isolate 3D7)) (Q8IBS5 whole entry, looked up): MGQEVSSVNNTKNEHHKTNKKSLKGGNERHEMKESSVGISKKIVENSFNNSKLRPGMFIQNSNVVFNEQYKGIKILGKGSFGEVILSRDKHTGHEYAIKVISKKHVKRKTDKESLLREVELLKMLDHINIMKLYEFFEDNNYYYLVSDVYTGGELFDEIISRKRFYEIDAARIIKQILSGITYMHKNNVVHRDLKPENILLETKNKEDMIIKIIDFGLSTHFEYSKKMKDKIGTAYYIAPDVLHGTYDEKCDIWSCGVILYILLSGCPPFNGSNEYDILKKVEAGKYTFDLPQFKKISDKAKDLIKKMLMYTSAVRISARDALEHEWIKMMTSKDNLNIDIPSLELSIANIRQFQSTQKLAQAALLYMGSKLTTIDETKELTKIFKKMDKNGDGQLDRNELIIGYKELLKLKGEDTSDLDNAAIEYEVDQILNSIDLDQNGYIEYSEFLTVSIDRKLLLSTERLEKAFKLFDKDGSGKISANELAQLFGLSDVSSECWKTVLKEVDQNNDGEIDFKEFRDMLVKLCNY

Work on `CC(C)CNCc1cccc(-c2cccc(CNc3ccc4ncccc4c3)c2)c1` yielded a growth inhibition [1] of 28%, an inhibition [2] of 23% and an inhibition [3] of 6%. For the same compound, the growth inhibition [4] was 92% (active), the outcome [5] was “inactive” and the outcome [6] was “inactive”. For the same compound, the outcome [7] was “inactive” and the outcome [8] was “inactive”.
With `OCCNc1nc(Nc2cccc(O)c2)nc2ccccc12` the growth inhibition [1] was 55% (active), the inhibition [2] was 3% and the inhibition [3] was 3%. The growth inhibition [4] was 96% (active), the outcome [5] was “inactive” and the outcome [6] was “inactive”. For the same compound, the outcome [7] was “inactive” and the outcome [8] was “inactive”.
For `CO/C(=C\C=C\c1cc2cc(Cl)c(Cl)cc2[nH]1)C(=O)NCCCN1CCN(c2cccc(OC)c2)CC1`, the growth inhibition [1] was 93% (active), the inhibition [2] was 61% (active) and the inhibition [3] was 0%. The growth inhibition [4] was 100% (active), the outcome [5] was “inactive” and the outcome [6] was “inactive”. The outcome [7] was “inactive” and the outcome [8] was “inactive”.
With `CC(C)CCNCc1ccc(OCc2cccc(COc3ccc(CNCCC(C)C)cc3I)c2)c(I)c1` the growth inhibition [1] was 49%, the inhibition [2] was 99% (active) and the inhibition [3] was 2%. The growth inhibition [4] was 91% (active), the outcome [5] was “inactive” and the outcome [6] was “inactive”. For the same compound, the outcome [7] was “inactive” and the outcome [8] was “inactive”.
For `CCOC(=O)c1[nH]c(-c2ccccc2)nc1-n1nc(C)cc1C`, the growth inhibition [1] was 9%, the inhibition [2] was 7% and the inhibition [3] was 2%. The growth inhibition [4] was 92% (active), the outcome [5] was “inactive” and the outcome [6] was “inactive”. For the same compound, the outcome [7] was “inactive” and the outcome [8] was “inactive”.
`O=c1cc(NCCCNCc2ccc(Cl)c(Cl)c2)[nH]c2ccc(Oc3ccccc3)cc12` gave a growth inhibition [1] of 29%, an inhibition [2] of 1% and an inhibition [3] of 2%. The growth inhibition [4] was 92% (active), the outcome [5] was “inactive” and the outcome [6] was “inactive”. The outcome [7] was “inactive” and the outcome [8] was “inactive”.
`O=C(NCCCCN1CCC(c2c[nH]c3ccccc23)CC1)c1sc(-c2ccc(C(F)(F)F)cc2)nc1CO` showed a growth inhibition [1] of 3%, an inhibition [2] of 34% and an inhibition [3] of 0%. The growth inhibition [4] was 94% (active), the outcome [5] was “inactive” and the outcome [6] was “inactive”. For the same compound, the outcome [7] was “inactive” and the outcome [8] was “inactive”.
With `O=C(Cn1c(CCc2cccc(F)c2F)nc(=O)c2ccccc21)N(Cc1ccc(-c2ccc(C(F)(F)F)cc2)cc1)C1CCN(C2CCSCC2)CC1` the growth inhibition [1] was 93% (active), the inhibition [2] was 97% (active) and the inhibition [3] was 0%. The growth inhibition [4] was 99% (active), the outcome [5] was “inactive” and the outcome [6] was “inactive”. For the same compound, the outcome [7] was “inactive” and the outcome [8] was “inactive”.
In the case of `COc1ccc(C(=O)Nc2ccc3nc(N4CCCCC4)cc(C)c3c2)cc1[N+](=O)[O-]`, the growth inhibition [1] is reported as 7%, the inhibition [2] is reported as 17% and the inhibition [3] is reported as -9%. The growth inhibition [4] was 96% (active), the outcome [5] was “inactive” and the outcome [6] was “inactive”. The outcome [7] was “inactive” and the outcome [8] was “inactive”.
With `O=c1cc(NCCCNCc2cc(Br)ccc2F)[nH]c2ccccc12` the growth inhibition [1] was 14%, the inhibition [2] was -2% and the inhibition [3] was 6%. The growth inhibition [4] was 95% (active), the outcome [5] was “inactive” and the outcome [6] was “inactive”. The outcome [7] was “inactive” and the outcome [8] was “inactive”.
In the case of `CC(=O)N(C)C1CCN(Cc2cccc(-c3ccc(-c4nc5ccc(F)cc5[nH]4)cc3)c2)C1` (configuration not stated), the growth inhibition [1] is reported as 19%, the inhibition [2] is reported as 24% and the inhibition [3] is reported as 0%. The growth inhibition [4] was 92% (active), the outcome [5] was “inactive” and the outcome [6] was “inactive”. The outcome [7] was “inactive” and the outcome [8] was “inactive”.
For `COc1ccc(CC(=O)Nc2ccc(Nc3nc(C)cc(N(C)C)n3)cc2)cc1`, the growth inhibition [1] was 31%, the inhibition [2] was 17% and the inhibition [3] was -3%. For the same compound, the growth inhibition [4] was 97% (active), the outcome [5] was “inactive” and the outcome [6] was “inactive”. The outcome [7] was “inactive” and the outcome [8] was “inactive”.
With `COc1ccccc1C1CCN(C2CCC(NC(=O)c3cc4cc(C(C)C)ccc4[nH]3)CC2)CC1` (configuration not stated) the growth inhibition [1] was 98% (active), the inhibition [2] was 100% (active) and the inhibition [3] was -4%. For the same compound, the growth inhibition [4] was 101% (active), the outcome [5] was “inactive” and the outcome [6] was “inactive”. The outcome [7] was “inactive” and the outcome [8] was “inactive”.
For `O=[N+]([O-])c1cccc(-c2ccc(C=NNc3cc(N4CCCC4)nc(N4CCCC4)n3)o2)c1`, the growth inhibition [1] was 67% (active), the inhibition [2] was -6% and the inhibition [3] was 0%. The growth inhibition [4] was 100% (active), the outcome [5] was “inactive” and the outcome [6] was “inactive”. For the same compound, the outcome [7] was “inactive” and the outcome [8] was “inactive”.
With `CCN1CCC(N(Cc2ccc(-c3ccc(C(F)(F)F)cc3)cc2)C(=O)CCCCn2c(CCc3cccc(F)c3F)nc(=O)c3ccccc32)CC1` the growth inhibition [1] was 77% (active), the inhibition [2] was 54% (active) and the inhibition [3] was 4%. For the same compound, the growth inhibition [4] was 90% (active), the outcome [5] was “inactive” and the outcome [6] was “inactive”. For the same compound, the outcome [7] was “inactive” and the outcome [8] was “inactive”.
With `CC(Sc1nc(-c2ccccc2)c(-c2ccccc2)o1)C(=O)NC1CC1` (configuration not stated) the growth inhibition [1] was 91% (active), the inhibition [2] was 13% and the inhibition [3] was -2%. The growth inhibition [4] was 94% (active), the outcome [5] was “inactive” and the outcome [6] was “inactive”. For the same compound, the outcome [7] was “inactive” and the outcome [8] was “inactive”.
For `NC(N)=NC(=O)Nc1cc(Br)c(Br)c(Br)c1`, the growth inhibition [1] was 89% (active), the inhibition [2] was 0% and the inhibition [3] was 1%. For the same compound, the growth inhibition [4] was 101% (active), the outcome [5] was “inactive” and the outcome [6] was “inactive”. For the same compound, the outcome [7] was “inactive” and the outcome [8] was “inactive”.
For `Cc1cc(N[C@@H](Cc2ccccc2)C(=O)NCCc2ccccc2)nc(NCC2CCCCC2)n1`, the growth inhibition [1] was 95% (active), the inhibition [2] was 24% and the inhibition [3] was -2%. The growth inhibition [4] was 101% (active), the outcome [5] was “inactive” and the outcome [6] was “inactive”. The outcome [7] was “inactive” and the outcome [8] was “inactive”.
With `Oc1ccc2[nH]c(-c3ccc(F)cc3F)nc2c1CN1CCC(O)(c2ccccc2)CC1` the growth inhibition [1] was 70% (active), the inhibition [2] was 16% and the inhibition [3] was -2%. For the same compound, the growth inhibition [4] was 96% (active), the outcome [5] was “inactive” and the outcome [6] was “inactive”. The outcome [7] was “inactive” and the outcome [8] was “inactive”.
